Data reported in ChEMBL document CHEMBL1961873, “Compounds: GSK PKIS; Assays: Nanosyn kinase panel” (2012).

target: Vascular endothelial growth factor receptor 3 (Homo sapiens) (UniProt P35916); details: at 1 µM;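 also: mean FLT4 inhibition, averaged across replicates, from the GSK PKIS kinase inhibitor screen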
Sequence (P35916 whole entry): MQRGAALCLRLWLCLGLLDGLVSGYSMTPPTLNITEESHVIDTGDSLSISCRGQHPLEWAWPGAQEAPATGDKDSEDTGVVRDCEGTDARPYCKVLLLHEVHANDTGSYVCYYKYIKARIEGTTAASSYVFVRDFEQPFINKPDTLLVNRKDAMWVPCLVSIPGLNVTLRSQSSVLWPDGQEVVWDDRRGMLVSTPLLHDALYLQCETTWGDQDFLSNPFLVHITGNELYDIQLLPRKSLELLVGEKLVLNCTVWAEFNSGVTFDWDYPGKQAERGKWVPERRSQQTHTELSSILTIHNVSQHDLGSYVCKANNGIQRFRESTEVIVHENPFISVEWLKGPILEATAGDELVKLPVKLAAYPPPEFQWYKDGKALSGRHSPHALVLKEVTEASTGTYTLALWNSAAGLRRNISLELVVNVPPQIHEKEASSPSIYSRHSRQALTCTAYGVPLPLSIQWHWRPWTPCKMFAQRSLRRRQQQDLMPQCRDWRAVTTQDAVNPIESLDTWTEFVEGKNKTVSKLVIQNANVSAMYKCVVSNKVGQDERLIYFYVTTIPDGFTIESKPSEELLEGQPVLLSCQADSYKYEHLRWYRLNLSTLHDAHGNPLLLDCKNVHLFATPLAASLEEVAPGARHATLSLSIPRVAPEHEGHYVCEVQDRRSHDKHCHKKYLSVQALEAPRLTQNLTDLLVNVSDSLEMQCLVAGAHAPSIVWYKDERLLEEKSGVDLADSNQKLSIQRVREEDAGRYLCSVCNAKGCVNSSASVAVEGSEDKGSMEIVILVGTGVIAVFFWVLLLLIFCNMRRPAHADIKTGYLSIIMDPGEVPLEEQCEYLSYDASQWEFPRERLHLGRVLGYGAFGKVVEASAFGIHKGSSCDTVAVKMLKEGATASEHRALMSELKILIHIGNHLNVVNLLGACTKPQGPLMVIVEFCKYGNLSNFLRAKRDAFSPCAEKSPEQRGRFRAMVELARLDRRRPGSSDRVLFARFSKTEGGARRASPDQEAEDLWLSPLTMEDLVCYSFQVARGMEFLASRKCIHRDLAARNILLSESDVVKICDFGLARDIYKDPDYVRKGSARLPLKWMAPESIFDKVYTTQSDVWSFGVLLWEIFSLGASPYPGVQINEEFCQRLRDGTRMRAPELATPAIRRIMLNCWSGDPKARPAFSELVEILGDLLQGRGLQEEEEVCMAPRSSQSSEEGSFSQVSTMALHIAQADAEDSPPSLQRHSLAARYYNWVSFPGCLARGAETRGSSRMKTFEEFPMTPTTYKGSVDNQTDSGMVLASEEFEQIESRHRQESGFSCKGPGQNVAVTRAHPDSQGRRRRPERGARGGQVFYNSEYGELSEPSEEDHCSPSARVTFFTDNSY

Structure (SMILES) | inhibition [%]
CC(=O)Nc1cccc(C#Cc2cncnc2Nc2ccc(OCc3cccc(F)c3)c(Cl)c2)n1 | -2.96
O=C1NC(=O)C(c2ccccc2Cl)=C1Nc1cccc(O)c1 | 3.79
COc1ccc2cc(-c3c(-c4ccncc4)nc(-c4ccc([S+](C)[O-])cc4)n3C)ccc2c1 (stereo unspecified) | 0.4
NS(=O)(=O)c1ccc(N/N=C2\C(=O)Nc3ccc(C(=O)NCCc4c[nH]cn4)cc32)cc1 | 26.4
CCCN1CCC=C(c2ccc(Nc3nc(Nc4ccccc4C(N)=O)c4cc[nH]c4n3)c(C)c2)C1 | 26.6
CCn1c(-c2nonc2N)nc2cnc(Oc3cccc(NC(=O)c4ccc(OCCN5CCOCC5)cc4)c3)cc21 | 0.92
CC1=C(C(=O)Nc2ccc3[nH]ncc3c2)C(c2ccc3ccccc3c2)CC(=O)N1 (stereo unspecified) | 3.27
COc1cc(C)c(NC(=O)CN(C)C)cc1Nc1nc(Nc2cccc(F)c2C(N)=O)c2cc[nH]c2n1 | 1.77
CN1CCC(C(=O)Nc2n[nH]c3nnc(-c4ccccc4)cc23)CC1 | 3.3
CCN1CCC(CC(=O)Nc2n[nH]c3nc(-c4cccs4)c(Br)cc23)CC1 | 2.51
Nc1nc(-c2ccccn2)c(-c2ccc3ncccc3n2)s1 | 2.46
[O-][S+]1CCN(Cc2ccc(-c3ccc4ncnc(Nc5ccc(OCc6ccccc6)c(F)c5)c4c3)o2)CC1 | 0.47
N#Cc1c(NC(=O)c2cccc3ccccc23)sc2c1CCCC2 | -3.88
COC(=O)Nc1nc2cc(Oc3cccc(NC(=O)Nc4cc(C(F)(F)F)ccc4F)c3)ccc2[nH]1 | 11.4
O=C1NC(=O)C(c2ccc(Cl)cc2)=C1Nc1ccc(Cl)c(C(=O)O)c1 | 6.6
COc1cc2ncn(-c3cc(OCc4ccccc4C(F)(F)F)c(C(N)=O)s3)c2cc1OC | 53.1
Nc1ncnc2occ(-c3ccc(NC(=O)Nc4cccc(C(F)(F)F)c4)cc3)c12 | 99.6
COc1ccc(-c2ccncc2)cc1C(N)=O | 2
NCc1ccc(-c2nc(-c3ccc(Cl)c(O)c3)c(-c3ccncc3)[nH]2)cc1 | 69
COc1ccccc1Nc1ncc(-c2ccccc2)o1 | 9.85
CS(=O)(=O)CCNCc1ccc(-c2ccc3ncnc(Nc4ccc(OCc5ccccc5)c(Cl)c4)c3c2)o1 | 2.54
CS(=O)(=O)Nc1ccc(N/C=C2\C(=O)Nc3ccccc32)cc1 | 30.6
COc1cc2ncn(-c3cc(O[C@@H](C)c4ccccc4Cl)c(C(N)=O)s3)c2cc1OC | 67.6
COc1cc2ncn(-c3cc(O[C@H](C)c4ccccc4Cl)c(C(N)=O)s3)c2cc1OC | 81.3
NC(=O)c1ccc(-c2nc(-c3ccccn3)c(-c3ccc4c(c3)OCO4)[nH]2)cc1 | -0.31
O=C1Nc2ccc(C(=O)c3ccco3)cc2C1=Cc1cc(Cl)c(O)c(Cl)c1 | 12.3
COC(=O)Nc1nc2cc(Oc3ccc(NC(=O)Nc4cccc(C(=O)O)c4)cc3)ccc2[nH]1 | -5.74
COc1cc(C=NNc2ncnc3c2cnn3-c2ccccc2)ccc1O | 24.4
COc1ccc(COc2ccc(Cc3cnc(N)nc3N)cc2OC)cc1 | -0.86
NS(=O)(=O)c1cccc(-c2ccc3c(NC(=O)C4CC4)n[nH]c3c2)c1 | 5.11

target: Macrophage colony-stimulating factor 1 receptor (Homo sapiens) (UniProt P07333); details: at 0.1 µM;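 also: value reported is the mean inhibition of FMS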
Sequence (P07333 whole entry): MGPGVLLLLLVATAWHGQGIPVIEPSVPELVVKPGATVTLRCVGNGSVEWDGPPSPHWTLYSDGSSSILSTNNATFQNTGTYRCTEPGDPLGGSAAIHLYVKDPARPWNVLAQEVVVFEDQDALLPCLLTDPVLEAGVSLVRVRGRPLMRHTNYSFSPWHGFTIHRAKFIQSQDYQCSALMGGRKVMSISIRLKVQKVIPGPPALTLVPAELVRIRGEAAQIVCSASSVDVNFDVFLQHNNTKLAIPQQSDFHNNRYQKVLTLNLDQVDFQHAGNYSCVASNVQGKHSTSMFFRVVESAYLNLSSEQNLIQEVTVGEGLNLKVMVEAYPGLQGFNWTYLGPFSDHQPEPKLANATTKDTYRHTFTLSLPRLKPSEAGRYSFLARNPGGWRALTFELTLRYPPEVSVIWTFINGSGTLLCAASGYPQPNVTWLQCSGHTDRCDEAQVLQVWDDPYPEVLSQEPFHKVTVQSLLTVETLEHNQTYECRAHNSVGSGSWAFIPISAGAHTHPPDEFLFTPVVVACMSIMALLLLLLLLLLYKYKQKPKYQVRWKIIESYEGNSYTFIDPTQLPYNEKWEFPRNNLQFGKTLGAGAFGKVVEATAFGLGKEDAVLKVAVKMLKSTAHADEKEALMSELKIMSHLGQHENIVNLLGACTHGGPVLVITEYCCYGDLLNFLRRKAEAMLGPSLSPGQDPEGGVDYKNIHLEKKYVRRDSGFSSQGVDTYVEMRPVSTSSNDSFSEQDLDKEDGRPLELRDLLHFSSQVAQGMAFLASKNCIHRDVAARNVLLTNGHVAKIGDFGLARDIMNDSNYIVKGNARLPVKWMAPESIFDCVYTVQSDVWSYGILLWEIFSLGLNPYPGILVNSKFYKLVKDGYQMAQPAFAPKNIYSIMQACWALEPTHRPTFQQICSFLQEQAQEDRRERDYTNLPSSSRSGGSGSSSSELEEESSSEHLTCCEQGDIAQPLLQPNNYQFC

Structure (SMILES) | inhibition [%]
CC(=O)Nc1cccc(C#Cc2cncnc2Nc2ccc(OCc3cccc(F)c3)c(Cl)c2)n1 | 0.5
O=C1NC(=O)C(c2ccccc2Cl)=C1Nc1cccc(O)c1 | -1.08
COc1ccc2cc(-c3c(-c4ccncc4)nc(-c4ccc([S+](C)[O-])cc4)n3C)ccc2c1 (stereo unspecified) | -0.21
CCCN1CCC=C(c2ccc(Nc3nc(Nc4ccccc4C(N)=O)c4cc[nH]c4n3)c(C)c2)C1 | 27.4
CCn1c(-c2nonc2N)nc2cnc(Oc3cccc(NC(=O)c4ccc(OCCN5CCOCC5)cc4)c3)cc21 | 1.4
CC1=C(C(=O)Nc2ccc3[nH]ncc3c2)C(c2ccc3ccccc3c2)CC(=O)N1 (stereo unspecified) | 7.17
COc1cc(C)c(NC(=O)CN(C)C)cc1Nc1nc(Nc2cccc(F)c2C(N)=O)c2cc[nH]c2n1 | 3.71
CN1CCC(C(=O)Nc2n[nH]c3nnc(-c4ccccc4)cc23)CC1 | 0.38
CCN1CCC(CC(=O)Nc2n[nH]c3nc(-c4cccs4)c(Br)cc23)CC1 | -2.02
Nc1nc(-c2ccccn2)c(-c2ccc3ncccc3n2)s1 | 2.04
[O-][S+]1CCN(Cc2ccc(-c3ccc4ncnc(Nc5ccc(OCc6ccccc6)c(F)c5)c4c3)o2)CC1 | 0.26
N#Cc1c(NC(=O)c2cccc3ccccc23)sc2c1CCCC2 | 0.85
COC(=O)Nc1nc2cc(Oc3cccc(NC(=O)Nc4cc(C(F)(F)F)ccc4F)c3)ccc2[nH]1 | 4.37
O=C1NC(=O)C(c2ccc(Cl)cc2)=C1Nc1ccc(Cl)c(C(=O)O)c1 | 0.6
Nc1ncnc2occ(-c3ccc(NC(=O)Nc4cccc(C(F)(F)F)c4)cc3)c12 | 98.1
CNC(=O)c1cncc(/C=C/c2c(Cl)cccc2Cl)c1 | 7.17

Structure (SMILES) | inhibition [%]
COc1ccc(-c2ccncc2)cc1C(N)=O | 2.6
NCc1ccc(-c2nc(-c3ccc(Cl)c(O)c3)c(-c3ccncc3)[nH]2)cc1 | 0.23
Fc1cccc(COc2ccc(Nc3ncnc4cc(-c5ccc[nH]5)sc34)cc2Cl)c1 | 0.63
Cc1ccc(NC(=O)c2ccnc(N3CCCC3)c2)cc1-c1ccc(C(=O)NCC2CC2)cc1 | 1.57
Cc1cc(O)cc(C)c1/C=C/c1cncc(-c2nn[nH]n2)c1 | 8.02
COc1ccccc1Nc1ncc(-c2ccccc2)o1 | 12
CS(=O)(=O)CCNCc1ccc(-c2ccc3ncnc(Nc4ccc(OCc5ccccc5)c(Cl)c4)c3c2)o1 | -2.83
CS(=O)(=O)Nc1ccc(N/C=C2\C(=O)Nc3ccccc32)cc1 | 7.03
COc1cc2ncn(-c3cc(O[C@@H](C)c4ccccc4Cl)c(C(N)=O)s3)c2cc1OC | 1.84
COc1cc2ncn(-c3cc(O[C@H](C)c4ccccc4Cl)c(C(N)=O)s3)c2cc1OC | 8.07
NC(=O)c1ccc(-c2nc(-c3ccccn3)c(-c3ccc4c(c3)OCO4)[nH]2)cc1 | 1.36
O=C1Nc2ccc(C(=O)c3ccco3)cc2C1=Cc1cc(Cl)c(O)c(Cl)c1 | 26.3
COC(=O)Nc1nc2cc(Oc3ccc(NC(=O)Nc4cccc(C(=O)O)c4)cc3)ccc2[nH]1 | 3.75
COc1cc(C=NNc2ncnc3c2cnn3-c2ccccc2)ccc1O | 7.04
NS(=O)(=O)c1cccc(-c2ccc3c(NC(=O)C4CC4)n[nH]c3c2)c1 | -0.02
